The structures appear in SMILES notation. In all, about 52,000 compounds went through this assay and about 4,300 (8.3%) were called active. Many of the other results were omitted from the sample, so actives are more common in it than they were. Unmarked numbers belong to inactive results. Rule as the data show it: active = survival mostly below about 52% (no sharp cut-off); inactive = mostly above about 56%.

For this assay, the system named is DeltatarO mutant. Briefly: growth inhibition of S. aureus wild type versus tarO mutant, primary screen, teichoic acid synthesis inhibitors, RN4220, OD600 (AID 463173). As to conditions: OD600, 18 h, hits give low values, screened at 18.75 µg/mL (by protocol).
For the compound `Cc1ccc(Cl)cc1Nc1nn2c(=O)c3ccc(C(=O)NC4CCC(C)CC4)cc3nc2s1` (stereo not given), the survival is 100%.
`COc1nc(-c2ccccc2)ccc1-c1noc(C(C)C)n1`: the survival is 91%.
As to `Nc1ncc(S(=O)(=O)Nc2ccc(F)cc2F)cn1`, the survival is 84%.
Take `COc1ccc(CNc2ccc(-c3ccc(OC)cc3)nn2)cc1`: the survival is 80%.
With `COC(=O)c1c(NC(=O)c2cc3ccccc3c(=O)o2)sc2c1CCCC2`, the survival is 89%.
In the case of `CCC(C(=O)Nc1ccc(C(=O)OC)cc1)n1nc(-c2ccc(C)cc2)c2c(c1=O)CCCC2` (stereo not given) it was 102%.
Regarding `Cc1cccn2c(=O)c3cc(C(=O)NCc4ccccc4Cl)sc3nc12`, the survival is 62%.
On to `CC(C)c1ccc(NC(=O)C2CCC(CNS(=O)(=O)c3ccc4c(c3)CCCC(=O)N4)CC2)cc1` (stereo not given), for which the survival is 73%.
As for `CCOc1ccc2nc(N3CCC(C(=O)Nc4ccccc4CC)CC3)sc2c1`, the survival was 70%.
`O=C(CCC1N=C2c3ccccc3N=C(SCC(=O)Nc3ccc(F)cc3)N2C1=O)NCc1cccs1` (stereo not given): the survival was 87%.
Under `O=C(c1ccccc1)N1CCC(O)(c2cccnc2)CC1` stands 70%; under `Cn1nc(-c2ccccc2F)c2cc(C(=O)NCc3cccc(Cl)c3)sc21`, 41% (active); under `Cc1cccc(NC(=O)C(=O)NCCc2csc(-c3ccc(F)cc3)n2)c1C`, 83%.
In the case of `COc1cc(-c2nc(Cn3nnc(C(=O)Nc4cccc(Cl)c4)c3C)c(C)o2)cc(OC)c1OC` it was 80%.
Under `Fc1ccc(N2CCN(c3nc4ccccc4c4nc(-c5cccnc5)nn34)CC2)cc1` stands 93%; under `Cc1cc(C)cc(NC2=CC(c3cccc(F)c3)N(c3cc(C)cc(C)c3)C2=O)c1` (stereo not given), 87%.
Take `COc1ccc(Cl)cc1NC(=O)CCn1c(=O)c2cccn2c2ccccc21`: the survival is 42% (active).
For the compound `Cc1ccc(C)c(CN2CCCN(Cc3ccccc3C)S2(=O)=O)c1`, the survival is 87%.
In the case of `Cc1c(Cl)cccc1-c1ccc(CNc2ccc3[nH]c(=O)[nH]c3c2)o1` it was 51%; in that of `CC1CCN(S(=O)(=O)c2ccc(NC(=O)Nc3ccccc3)cc2)CC1`, 9% (active); in that of `CC(=O)c1ccc(NS(=O)(=O)c2ccc(Br)s2)cc1`, 47% (active).
`CCn1c(CNC(=O)c2ccc(OC)cc2)nnc1SCC(=O)Nc1cc(C)ccc1C`: the survival is 112%.
In the case of `CCOc1ccc2nc(N3CCCC(C(=O)Nc4ccccc4CC)C3)sc2c1` (stereo not given) it was 95%; in that of `COc1cc(OC)c(NC(=O)Nc2sc3nc4n(c(=O)c3c2C)CCC(C)CC4)cc1Cl` (stereo not given), 85%; in that of `CC(=O)Nc1c(C)nn(-c2ccccc2)c1N1CCC(C(=O)NCc2cccc(Cl)c2)CC1`, 84%.

Values taken from PubChem BioAssay AID463173 (ICCB-Longwood Screening Facility, Harvard Medical School, 2010).
